# Hits are enriched below; roughly 2.9% of the tested compounds scored in any of these assays.
# Mtb hypoxia rep: PubChem AID 1159583; M. tuberculosis hypoxia-regulated fluorescent reporter, fluorescence; fluorescence inhibition, % (no concentration beside the values); 0.1% of 300,000 active; in the data active means fluorescence inhibition mostly above about 23%, no sharp cut-off; inactive means mostly below about 17%
# GDH-TPI counter-1: GDH-TPI coupling enzyme inhibitors, primary screen, artefact control for M. tuberculosis FBA inhibitor project, biochemical, absorbance, full deck. GDH-TPI coupled enzyme counterscreen, NADH absorbance. inhibition, % at 4.8 µM. 1.2% of 360,000 active. AID 588335, 2011; in the data active means inhibition above about 30%;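 further: 0% = DMSO wells and 100% = wells lacking the enzyme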
# FadD28 FP inh: inhibitors of FadD28 bisubstrate probe binding, primary screen, biochemical, fluorescence polarization, single point; 0.22% of 360,000 active; inhibition, % at 12.5 µM; AID 588549, 2011; in the data active means inhibition above about 8.5%, passing the limit was not always enough
# Mtb BioA inh: M. tuberculosis BioA enzyme inhibitors, primary screen, biochemical, plate reader, single point, HTS; inhibition, % at 9.99 µM; 0.096% of 360,000 active; purified M. tuberculosis BioA enzyme; in the data active means inhibition above about 40%
# FBA Mtb inh: Mtb FBA enzyme inhibitors, primary screen, biochemical, fluorescence, strain H37Rv; inhibition, % at 1 µM; purified M. tuberculosis FBA, fluorescence read-out; 2.3% of 360,000 active; Fructose-bisphosphate aldolase (Mycobacterium tuberculosis (strain ATCC 25618 / H37Rv)), …;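 further: 0% = vehicle and 100% = reference inhibitor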
# Target sequence (P9WQA3 whole entry, looked up): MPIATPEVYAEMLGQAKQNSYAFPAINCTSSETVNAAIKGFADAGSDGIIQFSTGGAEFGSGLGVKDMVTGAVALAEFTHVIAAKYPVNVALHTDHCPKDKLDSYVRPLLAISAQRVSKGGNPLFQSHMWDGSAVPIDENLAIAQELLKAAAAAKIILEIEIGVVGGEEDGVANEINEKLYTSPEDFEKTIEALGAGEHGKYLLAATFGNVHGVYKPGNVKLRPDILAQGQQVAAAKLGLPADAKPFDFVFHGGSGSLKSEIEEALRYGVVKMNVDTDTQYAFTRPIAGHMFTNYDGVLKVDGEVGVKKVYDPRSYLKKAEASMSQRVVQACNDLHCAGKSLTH
# Mtb FBA inh conf: M. tuberculosis aldolase blockers, biochemical, fluorescence, strain H37Rv, confirmation | shares compounds with FBA Mtb inh | purified M. tuberculosis FBA, fluorescence read-out | inhibition, % at 1 µM | 78% of 5,600 active | AID 651616, 2012;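 further: 0% = vehicle wells and 100% = reference inhibitor wells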
# GDH-TPI counter-2: GDH-TPI coupling enzyme inhibitors, artefact control for M. tuberculosis FBA inhibitor project, biochemical, fluorescence, high throughput; shares compounds with FBA Mtb inh; GDH-TPI coupled enzyme counterscreen; inhibition, % at 1 µM; 81% of 5,600 active; AID 652141, 2013; in the data active means inhibition above about 10%
# Numbers without * were called inactive; . = no result given; + = active, no number. Unless noted, no stated cut-off is given here; in the data, active means inhibition above about 27%; inactive means the rest.
SMILES,Mtb hypoxia rep,GDH-TPI counter-1,FadD28 FP inh,Mtb BioA inh,FBA Mtb inh,Mtb FBA inh conf,GDH-TPI counter-2
O=C(O)CCN1C(=O)c2ccc(NC(=O)C(c3ccccc3)c3ccccc3)cc2C1=O,11,10,-2,.,36*,-4,-6
CCOC(=O)C(=CN=C(N)Nc1nc2ccccc2o1)C(=O)OCC,7,16,0,-2,32*,29*,23*
Nc1cc(-c2nc3ncccc3o2)ccc1Cl,9,23,0,1,38*,87*,71*
Cc1ccc(C2CC=C(C(=O)O)C(c3ccc(Cl)cc3)N2S(=O)(=O)c2ccc(C)cc2)cc1 (stereo not given),13,.,.,.,.,.,.
CCC(=O)N1C[C@H](C)[C@H](OC)CN(C)C(=O)c2cc(NS(C)(=O)=O)ccc2OC[C@H]1C,.,.,.,-3,.,.,.
CC(C)c1ccc(C2NC(=O)NC3=C2CCc2ccccc23)cc1 (stereo not given),6,4,0,3,32*,63*,35*
COc1cccc(NC(=O)C[C@H]2CC[C@H]3[C@@H](COc4ccc(NC(=O)C5CCOCC5)cc4C(=O)N3C)O2)c1,.,.,.,-2,.,.,.
O=C(C[C@@H]1CC[C@H](NC(=O)c2cccc(F)c2)[C@H](CO)O1)NCCN1CCCC1,.,.,.,-1,.,.,.
Cc1c(C)c2ccc(OCC(=O)NC3CCN(Cc4ccccc4)CC3)c(C)c2oc1=O,2,7,-2,0,38*,60*,48*
Cc1ccc(C)c(SCC(=O)OC/C(O)=C(\C#N)c2nc3ccccc3[nH]2)c1,8,10,-2,.,2,.,.
CC=Cc1ccc2n(c1=O)C[C@H]1[C@H](CO)[C@@H](C(=O)NCC3CCCCC3)[C@@H]2N1C(=O)CC (mixture of isomers),.,.,.,0,.,.,.
CN(C(=O)C1CCCO1)c1nnc(-c2ccncc2)s1 (stereo not given),7,4,-1,-2,63*,104*,89*
O=C(C1CC1)N1CCCCN2[C@H](C1)[C@H](c1ccc(-c3ccncc3)cc1)[C@@H]2CO,.,.,.,3,.,.,.
Cc1ccc(NC(=O)CC(C)S(=O)(=O)c2ccc3c(c2)NC(=O)CO3)c(Cl)c1 (stereo not given),16,0,-2,2,71*,+,+
Cc1cccn2c(=O)c3cc(C(=O)NCCc4ccccc4)c(=N)n(Cc4ccco4)c3nc12,-1,-2,-2,-1,30*,+,+
COc1cc(C(=O)NN=Cc2ccsc2C)cc(OC)c1OC,8,.,.,.,.,.,.
Cc1ccc(S(=O)(=O)c2nc(-c3ccccc3)oc2NCc2cccnc2)cc1,9,7,-3,3,-1,.,.
CC(C)NC(=S)NN=Cc1cccs1,21,.,.,.,.,.,.
Cc1ccccc1-n1c(C)cc(C=NNc2ccc([N+](=O)[O-])cn2)c1C,12,.,.,.,.,.,.
COc1cccc(C(=O)Nc2ccc3c(c2)C(=O)N(C)[C@@H]2CC[C@@H](CC(=O)NCC4CC4)O[C@@H]2CO3)c1,.,.,.,-2,.,.,.
O=C(C[C@@H]1C[C@@H]2c3cc(NC(=O)C4CCOCC4)ccc3O[C@@H]2[C@@H](CO)O1)NCc1cccc(F)c1,.,.,.,-3,.,.,.
CO[C@H](CN(C)S(=O)(=O)c1ccc(F)cc1)[C@H](C)CN(C(=O)Nc1ccccc1F)[C@H](C)CO,.,.,.,0,.,.,.
O=C(c1cc2c(ccc3ccccc32)oc1=O)N1CCN(CCO)CC1,.,26,1,-2,53*,63*,62*
COc1ccc(-c2cnc3c(c2)C(=O)N([C@@H](C)CO)C[C@H](C)[C@@H](CN(C)C(=O)Cc2ccncc2)O3)cc1,.,.,.,-1,.,.,.
CC(C)Cc1nc2oc3c(NCC(C)O)ncnc3c2c2c1CCCC2 (stereo not given),3,-2,-7,0,60*,+,+
SMILES,Mtb hypoxia rep,GDH-TPI counter-1,FadD28 FP inh,Mtb BioA inh,FBA Mtb inh,Mtb FBA inh conf,GDH-TPI counter-2
Cn1c(=O)c2cc(NC(=S)NC3CC3)ccc2n1C/C=C/c1ccccc1,.,7,1,0,34*,70*,54*
O=C(O)C1CC=C(Cl)CC1C(=O)NC1CCCCC1 (stereo not given),0,4,1,0,28*,160*,108*
CCOC(=O)c1[nH]c2ccc(OCC)cc2c1NC(=O)CN1CCCC(C)C1 (stereo not given),.,8,-2,6,38*,49*,47*
O=C(O)CCN1C(=O)c2ccc(NC(=O)CSCc3ccccc3)cc2C1=O,-1,6,1,.,6,.,.
O=C(O)c1cccc([N+](=O)[O-])c1C(=O)Nc1cccc2ccccc12,2,8,1,-3,48*,116*,99*
C[C@@H]1CN([C@H](C)CO)C(=O)c2cc(C#Cc3cccc(F)c3)cnc2O[C@H]1CN(C)C(=O)c1ccccc1F,.,.,.,1,.,.,.
Cc1nn2cc(-c3ccccc3)nc2[nH]c1=O,5,21,1,.,37*,79*,81*
Nc1cc(=O)[nH]c(SCC(=O)Nc2nc3ccc([N+](=O)[O-])cc3s2)n1,3,.,.,.,.,.,.
COc1cc(C)cc2oc(=O)c(CC(=O)N3CCN(C(=O)C4COc5ccccc5O4)CC3)c(C)c12 (stereo not given),13,2,-5,0,104*,64*,54*
COc1ccc2[nH]c(=O)c(C(=O)O)cc2c1,10,9,-2,.,53*,66*,61*
CCOC(=O)c1sc(/N=C/N(C)C)c(C(=O)OCC)c1C,.,21,-3,0,0,.,.
O=C(C1CCN(c2ccc(N3CCOCC3)nn2)CC1)N1CCN(c2ccc(F)cc2)CC1,0,10,0,-1,34*,39*,32*
CCN(CC)CCN1C(=O)c2ccccc2NC1c1ccc(F)cc1 (stereo not given),-2,13,0,-3,45*,129*,117*
COc1ccc(S(=O)(=O)N(CCc2ccccc2)CC(=O)NN=Cc2ccc3c(c2)OCO3)cc1,17,.,.,.,.,.,.
CCCc1nnc(NC(=O)c2oc3ccccc3c2COCC)s1,-2,22,-3,-3,-1,.,.
O=C(CN(c1ccccn1)S(=O)(=O)c1ccc(F)cc1)Nc1ccc(F)cc1F,-3,6,-3,.,35*,117*,90*
Cc1cccc2nc(-c3ccco3)c(Nc3ccc4c(c3)OCO4)n12,8,0,-1,3,6,.,.
CC(=O)N1N=C(c2ccncc2)OC12CCCCCC2,13,7,1,-1,77*,+,+
CCCOc1c(Br)cc(C2C3=C(CCCC3=O)N(C)C3=C2C(=O)CCC3)cc1OC,-16,12,-2,.,42*,+,+
Cc1c(NCc2cccnc2)cccc1C(=O)O,-1,-2,-1,-3,100*,112*,100*
Cc1ccc(-c2nn(-c3ccccc3)cc2/C=C/C(=O)O)o1,10,16,-4,-1,39*,-2,-3
Cn1cnc(CCNC(=O)C[C@H]2CC[C@@H]3[C@H](COC[C@H](O)CN3C(=O)Nc3ccc(C(F)(F)F)cc3)O2)c1,.,.,.,-1,.,.,.
COc1ccc(CN(C(C)CO)S(=O)(=O)N(Cc2ccccc2)C(CO)C(C)C)cc1 (stereo not given),-7,.,.,.,.,.,.

# Screening data (PubChem BioAssay)
